Test results from PubChem BioAssay (Tox21).
Records with an inconclusive call do not appear. Activity calls are given as the source filed them. Unless noted, calls come from the whole dose curve; as a rule, active = well fitted curve in the direction sought with a large enough effect in the repeat runs; inconclusive = weak or mixed curves; inactive = no such curve, though single readings can be large; an effect the other way counts as inactive or inconclusive.

What was measured:
[1] = qHTS assay for small molecule agonists of the p53 signaling pathway (AID 651631; calls by dose curve; note: nearly all actives have a fitted effect of over 15% in size)
Outline: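 Beta-lactamase reporter activity under p53 response elements was quantified in HCT-116 cells by FRET fluorescence, following 16 h incubation with test compounds at 37 °C and 2 h substrate development at room temperature.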

[2] = qHTS assay for small molecules that induce genotoxicity in human embryonic kidney cells expressing luciferase-tagged ATAD5 (AID 651632); note: nearly all actives have a fitted effect of over 15% in size
Outline: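 Test compounds were delivered by pin tool onto HEK293T reporter cells (2,000/well) expressing ATAD5 fused to luciferase. After 16 hr at 37C, 5% CO2, Amplite was added for 30 min at room temperature and luminescence was measured.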

[3] = qHTS assay for small molecule agonists of the p53 signaling pathway - cell viability (AID 651633; calls by dose curve;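 note: p53RE-bla HCT reporter cells with a stable beta-lactamase p53 reporter; series mostly up to about 83 µM; nearly all actives have a fitted effect of over 30% in size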)
Outline: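 p53RE-bla cells, seeded at 4,000 per well and rested 5 h at 37 C/5% CO2, received compounds in DMSO for 16 h at 37 C. CellTiter-Glo was then added, and luminescence was read after 30 min at room temperature to gauge cytotoxicity.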

[4] = qHTS assay for small molecules that induce genotoxicity in human embryonic kidney cells expressing luciferase-tagged ATAD5 - cell viability (AID 651634; calls by dose curve; note: nearly all actives have a fitted effect of over 25% in size)
Outline: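 Quantitative high-throughput format. HEK293T cells expressing ATAD5 fused to luciferase were plated at 2,000 cells/well and treated 15.5 hr with compound versus DMSO. Viability was determined by fluorescent live-cell protease substrate, 30 min at 37C.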

[5] = qHTS assay for small molecule disruptors of the mitochondrial membrane potential - cell viability (AID 720634; calls by dose curve;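 note: human HepG2 liver cancer cells; series mostly up to about 83 µM; nearly all actives have a fitted effect of over 20% in size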)
Outline: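 Same-well counter-screen: following the MMP dye addition, CellTiter-Glo was added to 1 hr compound-treated HepG2 cells and luminescence read after 30 min at room temperature.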

[6] = qHTS assay for small molecule disruptors of the mitochondrial membrane potential (AID 720635)
Outline: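 HepG2 cells (2,000/well) attached overnight at 37C, then took compound for 1 hr at 37C, 5% CO2. Mito-MPS dye was added for 30 min; fluorescence was read at 490/535 nm (monomers) and 540/590 nm (aggregates).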

[7] = qHTS assay to test for compound auto fluorescence at 590 nm (red) in HepG2 cells (AID 720674)
Outline: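 Rose Bengal sodium served as the red fluorophore standard. HepG2 monolayers (overnight attachment, MEM with 10% FBS) were exposed to test compounds for 1 hr at 37 C and read at Ex 540/Em 590 nm.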

[8] = qHTS assay to test for compound auto fluorescence at 535 nm (green) in HepG2 cells (AID 720675)
[9] = qHTS assay to test for compound auto fluorescence at 460 nm (blue) in HEK293 cells (AID 720678)
Outline: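 HEK293 cells (2,000 per well, medium with 10% dialyzed FBS) attached for 4-5 hr at 37C, then received compound and stood overnight at 37C, 5% CO2. Blue fluorescence was read at Ex/Em 405/460 nm and expressed relative to triamterene.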

[10] = qHTS assay to test for compound auto fluorescence at 590 nm (red) in HEK293 cells (AID 720679)
Outline: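 HEK293 cells (2,000/well, medium with 10% dialyzed FBS) attached for 4-5 hr at 37C, received 23 nL compound and were incubated overnight at 37C, 5% CO2. Red fluorescence was then read at 540/590nm Ex/Em, referenced to Rose Bengal sodium.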

[11] = qHTS assay to test for compound auto fluorescence at 535 nm (green) in HEK293 cells (AID 720680)
[12] = qHTS assay to test for compound auto fluorescence at 460 nm (blue) in HEK293 cell free culture (AID 720681)
Outline: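 Test compounds were pinned into cell-free culture medium (DMEM with 10% FBS) and fluorescence was read directly at Ex/Em 405/460 nm. Signals were expressed as fluorescence equivalents of triamterene, with DMSO vehicle as control.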

[13] = qHTS assay to test for compound auto fluorescence at 535 nm (green) in HEK293 cell free culture (AID 720682)
Outline: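 Each library compound, or DMSO control, is added by pintool to medium alone, comprising DMEM and 10% FBS. Emission at 535 nm following 485 nm excitation is quantified against fluorescein.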

[14] = qHTS assay to test for compound auto fluorescence at 590 nm (red) in HEK293 cell free culture (AID 720683)
Outline: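 Tox21 10K library compounds were pinned into cell-free DMEM with 10% FBS and fluorescence was read at excitation 540 nm. Activity is expressed as Rose Bengal sodium equivalency.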

[15] = qHTS assay to test for compound auto fluorescence at 590 nm (red) in HepG2 cell free culture (AID 720684)
Outline: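 Readout: intrinsic compound fluorescence at 590 nm emission after 540 nm excitation, scaled to Rose Bengal sodium. Matrix was cell-free MEM with 10% FBS; DMSO vehicle wells served as control.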

[16] = qHTS assay to test for compound auto fluorescence at 460 nm (blue) in HepG2 cell free culture (AID 720685)
Outline: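 Cell-free plates of MEM plus 10% FBS received 23 nL compound or DMSO vehicle; blue-channel (405/460 nm) intensity scored against triamterene as reference fluorophore.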

[17] = qHTS assay to test for compound auto fluorescence at 535 nm (green) in HepG2 cell free culture (AID 720686)
[18] = qHTS assay to test for compound auto fluorescence at 460 nm (blue) in HepG2 cells (AID 720687)
Outline: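 Cells (2,000/well in MEM with 10% FBS) attached overnight at 37 C, then were exposed to compound or DMSO for 1 hr at 37 C, 5% CO2. Fluorescence read at Ex/Em 405/460 nm, expressed as triamterene-equivalent signal.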

[19] = molecular target: Glucocorticoid receptor (Homo sapiens) (UniProt P04150); assay: qHTS assay to identify small molecule agonists of the glucocorticoid receptor (GR) signaling pathway (AID 720691; active = well fitted activation curve with a large enough effect in the signal ratio in the repeat runs, not every such curve was filed as active; the % refers to the signal ratio)
Outline: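 A HeLa cervical cancer line expressing GR and a glucocorticoid response element-driven beta-lactamase gene is treated with compounds for 18 h; LiveBLAzer B/G FRET substrate is then applied and fluorescence read.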

[20] = molecular target: Glucocorticoid receptor (Homo sapiens) (UniProt P04150); assay: qHTS assay to identify small molecule antagonists of the glucocorticoid receptor (GR) signaling pathway (AID 720692; active = well fitted inhibition curve with a large enough effect in the signal ratio in the repeat runs, not every such curve was filed as active; the % refers to the signal ratio)
Outline: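 GRE-bla HeLa line, dex-stimulated (5 nM final). Compound exposure 18 h, 37 C. Beta-lactamase FRET read after 2 h RT substrate.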

Measured: Potency

Glucocorticoid receptor (Homo sapiens), sequence (P04150 whole entry, looked up): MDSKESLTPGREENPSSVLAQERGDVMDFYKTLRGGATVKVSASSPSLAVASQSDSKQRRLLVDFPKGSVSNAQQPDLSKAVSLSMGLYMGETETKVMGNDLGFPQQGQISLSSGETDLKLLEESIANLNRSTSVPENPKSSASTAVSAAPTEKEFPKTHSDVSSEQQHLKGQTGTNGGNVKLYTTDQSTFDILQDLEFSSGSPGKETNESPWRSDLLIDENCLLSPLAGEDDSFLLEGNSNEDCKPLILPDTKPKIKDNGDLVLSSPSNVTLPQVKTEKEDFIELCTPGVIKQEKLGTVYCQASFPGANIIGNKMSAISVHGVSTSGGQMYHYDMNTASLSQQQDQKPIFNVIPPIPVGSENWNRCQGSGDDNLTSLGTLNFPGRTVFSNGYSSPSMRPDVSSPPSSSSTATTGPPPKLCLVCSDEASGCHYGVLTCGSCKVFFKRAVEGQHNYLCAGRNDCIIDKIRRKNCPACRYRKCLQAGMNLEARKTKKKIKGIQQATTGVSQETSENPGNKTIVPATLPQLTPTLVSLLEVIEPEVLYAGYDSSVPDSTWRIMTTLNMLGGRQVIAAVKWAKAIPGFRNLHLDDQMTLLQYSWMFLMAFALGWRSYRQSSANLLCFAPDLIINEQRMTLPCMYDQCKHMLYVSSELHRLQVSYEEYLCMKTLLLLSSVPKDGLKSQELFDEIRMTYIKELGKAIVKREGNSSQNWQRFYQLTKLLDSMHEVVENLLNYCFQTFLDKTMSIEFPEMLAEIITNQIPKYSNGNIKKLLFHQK

CCN(C=O)CC
not listed: [20]
inactive: all other assays above

CC(C#N)(CCC(=O)O)N=NC(C)(C#N)CCC(=O)O (stereo unspecified)
not listed: [19] | [20]
inactive: all other assays above

CC1(C)OC[C@@H](COC(=O)CCc2ccc(OC[C@@H](O)CNCCNC(=O)N3CCOCC3)cc2)O1
not listed: [16]
inactive: all other assays above

CO[C@@]1(NC(=O)CSC[C@@H](N)C(=O)O)C(=O)N2C(C(=O)O)=C(CSc3nnnn3C)CS[C@@H]21
not listed: [19] | [20]
inactive: all other assays above

[O-][n+]1cccc(CO)c1
inactive: all assays above

Clc1cc(Cl)c(Cl)nc1Cl
not listed: [19] | [20]
inactive: all other assays above

CC(C)(CCC(=O)O)C(=O)O
not listed: [15]
inactive: all other assays above
